For 102 molecules, cytotoxicity results are on record in PubChem BioAssay AID430 (Sanford-Burnham Center for Chemical Genomics, 2006).

“And” between values parts separate entries of the source, which are not always exact repeats. Equal values may be shown once. About 1,100 (1.7%) of roughly 63,000 compounds were called active. No stated cut-off is given here; in the data, active means cytotoxicity above about 50%; inactive means the rest. The full list was thinned out, with actives kept by preference. Entries with a potency or affinity are not part of this list. A structure can be active in one record and inactive in another.

This assay can be described thus: HPDE-C7 pancreatic duct cell viability loss – fluorescence, HTS (AID 430).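 Further: cells exposed to compound for 48 hours before viability readout; 0% = vehicle and 100% = reference cytotoxic drug.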 The following applies: HPDE-C7 pancreatic duct cells viability, at 10 µM, stronger effect = higher value.
With `CC(=O)Nc1ccc(NC(=O)c2c(C)nc3ccccn23)cc1`, the cytotoxicity was 6.8% (inactive).

Regarding `Cc1oc(-c2ccccc2F)nc1CS(=O)CC(=O)NCc1cccs1` (configuration not stated), the cytotoxicity is -2.6% (inactive).

In the case of `CCCc1nc(SCC(=O)N2CCCc3ccccc32)c2c(=O)n(C)c(=O)n(C)c2n1`, the cytotoxicity was 77% (active).

For `COc1ccc(-c2nnnn2CCc2ccccc2)cc1`, the cytotoxicity was -7.2% (inactive).

As to `O=C(NCc1ccco1)C(c1cccs1)N(Cc1ccccc1)C(=O)Cn1nnc2ccccc21` (configuration not stated), the cytotoxicity is 3.4% (inactive).

Consider `COc1ccc(OC)c(C2CC(=O)NC(SC)=C2C#N)c1` (configuration not stated), for which the cytotoxicity is -2.9% (inactive).

Take `c1cncc(-c2nc(NCc3ccco3)c3ccccc3n2)c1`: the cytotoxicity was 5.3% (inactive).

On to `Cc1cc(C)c2c(CN3CCN(C/C=C/c4ccccc4)CC3)cc(=O)oc2c1`, for which the cytotoxicity was 69.9% (active).

In the case of `CCCCCC(=O)Nc1ccc2oc(-c3cncc(Br)c3)nc2c1`, the cytotoxicity was -3.1% (inactive).

For `COc1ccc(NC(=O)C(Cc2ccccc2)NC(=O)c2ccco2)cc1OC` (configuration not stated), the cytotoxicity was -0.4% (inactive).

Regarding `CCOC(=O)Cc1nnc2c(Nc3ccc(C)cc3)nc3nonc3n12`, the cytotoxicity was -35.8% (inactive).

For `O=C(Oc1ccccc1C(=O)N1CCOCC1)c1ccc(Br)cc1`, the cytotoxicity was -14.1% (inactive).

For the molecule `CC(=O)c1cccc(NC(=O)C=C(C)C)c1`, the cytotoxicity was 5.6% (inactive).

As to `COc1cccc(-n2nnnc2SCC(=O)c2cc(OC)ccc2OC)c1`, the cytotoxicity was -12.2% (inactive).

With `COc1ccc(Cn2c3nc4ccccc4nc3c3c(=O)n(Cc4ccco4)cnc32)cc1`, the cytotoxicity is 20.7% (inactive).

In the case of `CCOc1cccc(C(=O)Nc2cccc(-c3nc4ncccc4o3)c2C)c1`, the cytotoxicity was 4.2% (inactive).

As to `CN1CCN(c2nc(-c3cccs3)cc(C(F)(F)F)n2)CC1`, the cytotoxicity is 1.7% (inactive).

For the molecule `CCOc1ccc(C2N(c3ccc(OC)cc3)C(=O)C3CCCN32)cc1OC` (configuration not stated), the cytotoxicity is 2.1% (inactive).

Take `CCC(Sc1nc2cc3c(cc2c(=O)n1Cc1ccco1)OCO3)C(=O)Nc1ccccc1OC` (configuration not stated): the cytotoxicity was -11.3% (inactive).

In the case of `c1ccc(CN2CCN(c3ncnc4c3[nH]c3ccccc34)CC2)cc1`, the cytotoxicity is 15.2% (inactive).

Consider `COc1ccccc1-n1c(SC)nc(O)cc1=O`, for which the cytotoxicity was 4.6% (inactive).

For the molecule `COC(=O)Cn1c2ccc(F)cc2c2nc(C)sc21`, the cytotoxicity was -12.3% (inactive).

On to `Cc1ccc(Cl)cc1N1CCN(C(=O)c2cc3c(=O)n(C)c4ccccc4c3n2C)CC1`, for which the cytotoxicity is 59.5% (active).

With `COc1ccc(-c2cn3cccnc3n2)cc1NC(=O)C1CCCC1`, the cytotoxicity is -13.7% (inactive).

For `Cc1ccc2[nH]c3c(c2c1)CN(C(=O)CN1CCCc2ccccc21)CC3`, the cytotoxicity was 55.8% (active).

As for `Cc1c(C(=O)OCCOC(C)C)[nH]c2c1C(=O)CC(c1ccco1)C2` (configuration not stated), the cytotoxicity was 59.9% (active).

With `CC(C)=C(C#N)c1nc2ccccc2s1`, the cytotoxicity is -8.8% (inactive).

For `CCc1nnc(NC(=O)c2cccc(OC)c2)s1`, the cytotoxicity is -1.7% (inactive).

`COc1cccc(N2CCN(Cc3coc4c(Cl)cc(Cl)cc4c3=O)CC2)c1`: the cytotoxicity is 61.8% (active).

As to `Cc1noc(C)c1COC(=O)c1ccc2c(c1)OCCO2`, the cytotoxicity was 4.3% (inactive).

With `CCOC(=O)C1CCN(C(=O)c2ccc(SC)cc2OC)CC1`, the cytotoxicity was -4.9% (inactive).

For `Cc1cc(C(=O)Nc2ccc(S(=O)(=O)N3CCCC3)cc2)cs1`, the cytotoxicity is -11.4% (inactive).

Consider `c1ccc(COc2ccc(Nc3ncnc4nc[nH]c34)cc2)cc1`, for which the cytotoxicity was -3.8% (inactive).

`CCCCn1c(NC(=O)c2ccccc2)c(C#N)c2nc3ccccc3nc21`: the cytotoxicity was 101% (active).

On to `COC(=O)c1cc(OC)c(OC)cc1N=CC1=C(O)CC(C)(C)CC1=O`, for which the cytotoxicity is 10.3% (inactive).

Regarding `CCCC(=O)Nc1cc(OC)c(OC)cc1C(=O)O`, the cytotoxicity was 6.8% (inactive).

On to `O=C(CCCC(=O)N(CC(=O)NC1CCCC1)C1CCCC1)Nc1ccccn1`, for which the cytotoxicity is -20.8% (inactive).

With `CCC(=O)N1CCc2cc(Br)cc(S(=O)(=O)N3CCCCCC3)c21`, the cytotoxicity was -12.2% (inactive).

As to `O=C(NCCn1cccc1)c1cccc2ccccc12`, the cytotoxicity is 1.3% (inactive).

As to `O=C1C(Cl)=C(NCCCN2CCOCC2)C(=O)N1CCc1ccccc1`, the cytotoxicity was 1.4% (inactive).

Turning to `Cc1cccc(OCCCN2CCCCCC2)c1`, the cytotoxicity was 19.3% (inactive).

Regarding `CCCC(N)CCCCCC(=O)O` (configuration not stated), the cytotoxicity is -2.3% (inactive).

For the molecule `COC(=O)c1cccc(S(=O)(=O)N(Cc2ccco2)Cc2cc3ccc(OC)cc3[nH]c2=O)c1`, the cytotoxicity was -2.3% (inactive).

As to `C=CCn1cnc2c(c1=O)c1nc3ccccc3nc1n2/N=C/c1cccc(OC)c1`, the cytotoxicity was 48.5% (inactive).

Take `O=C(NCc1nc2ncc(Br)cc2[nH]1)c1ccccc1`: the cytotoxicity was -4.4% (inactive).

Turning to `CCOC(=O)C1CCN(C(=O)c2sc3nc(-c4ccccc4)cn3c2C)CC1`, the cytotoxicity is -0.3% (inactive).

For `O=C(Nc1ccc(-c2noc(-c3cccs3)n2)cc1)c1cccnc1`, the cytotoxicity was 53.2% (active).

Consider `Cc1cc(-c2nnc3sc(C4CCCCC4)nn23)n[nH]1`, for which the cytotoxicity was 4.3% (inactive).

Regarding `COc1ccc(S(=O)(=O)Cc2ccc(C(=O)N3CCN(c4cccc(C)c4C)CC3)o2)cc1`, the cytotoxicity was 57% (active).

Take `CCN1CCN(c2ncc(C(=O)N3CCCc4ccccc43)c3ccccc23)CC1`: the cytotoxicity is -18.1% (inactive).

Consider `COC(=O)c1cc(COC(=O)c2cccnc2SC)oc1C`, for which the cytotoxicity is -9.4% (inactive).

Regarding `CCOc1nc(-c2ccccc2)ccc1-c1noc(-c2cccnc2)n1`, the cytotoxicity is -30.6% (inactive).

`CCN1C(=O)c2cccc3c(NC(=O)c4ccc(S(=O)(=O)N(C)C)cc4)ccc1c23`: the cytotoxicity was -24.8% (inactive).

`Cc1ccc(-c2cc(C(=O)N3CCN(c4ncccn4)CC3)c3ccccc3n2)cc1`: the cytotoxicity was 57.3% (active).

With `CCOC(=O)c1ccccc1NC(=O)c1c(O)c2ccccc2n(CC)c1=O`, the cytotoxicity was -9.2% (inactive).

Regarding `Cc1cccn2c(=O)c3cc(C(=O)N4CCN(c5ccccc5)CC4)n(C)c3nc12`, the cytotoxicity was -18.3% (inactive).

As to `CC1CCCCN1S(=O)(=O)c1coc(C(N)=O)c1` (configuration not stated), the cytotoxicity is -2.9% (inactive).

Take `CCC(C)OC(=O)c1[nH]c2c(c1C)C(=O)CC(c1ccc(N(C)C)cc1)C2` (configuration not stated): the cytotoxicity was 11.5% (inactive).

`Cc1ccccc1S(=O)(=O)Cc1ccc(C(=O)N2CCN(c3ncccn3)CC2)o1`: the cytotoxicity was -19.4% (inactive).

Regarding `CCOc1ccccc1Oc1cn[nH]c1-c1ccc(OC)cc1O`, the cytotoxicity is 51.7% (active).

In the case of `COC(=O)c1ccc2c(=O)n(CCCN3CCOCC3)c(=S)[nH]c2c1`, the cytotoxicity is 2.7% (inactive).

Turning to `CCN(CC)S(=O)(=O)c1ccc2[nH]cc(C(=O)NCCN3CCCCC3C)c(=O)c2c1` (configuration not stated), the cytotoxicity is 0% (inactive).

As for `COc1cccc(C(=O)Nc2nnc(-c3ccc(F)cc3)o2)c1`, the cytotoxicity was 31% (inactive).

`O=C(Nc1ccc(N2CCN(C(=O)c3ccco3)CC2)c(Cl)c1)c1c(F)c(F)c(F)c(F)c1F`: the cytotoxicity is 56% (active).

Take `COc1cccc(-c2nnc(NC(=O)c3ccccc3Br)o2)c1`: the cytotoxicity was 22.6% (inactive).

Take `CCN(CC)c1ccc(NC(=O)c2cccc(OC)c2)c(C)c1`: the cytotoxicity was 39.6% (inactive).

For the molecule `Cc1nnc(NC(=O)c2ccc(-c3cccc(C(F)(F)F)c3)o2)s1`, the cytotoxicity is -13.1% (inactive).

Consider `CCOC(=O)c1ccc(NC(=O)CCc2nc(-c3ccccc3Cl)no2)cc1`, for which the cytotoxicity was 74.8% (active).

For `O=C1c2oc3ccc(F)cc3c(=O)c2C(c2ccccc2)N1CC1CCCO1` (configuration not stated), the cytotoxicity is -14.4% (inactive).

Consider `Cc1cc(N2C(=O)C(=O)/C(=C(/O)c3ccc(F)cc3)C2c2ccc(F)cc2)no1` (configuration not stated), for which the cytotoxicity is 23.3% (inactive).

In the case of `CCCS(=O)(=O)N1CCCC(C(=O)N2CCC(Cc3ccccc3)CC2)C1` (configuration not stated), the cytotoxicity is 0.4% (inactive).

As for `CCN1CCN(C(C(=O)NC2CCCC2)c2ccc(Cl)cc2)CC1` (configuration not stated), the cytotoxicity is 9.1% (inactive).

With `OCCNc1ncnc2c1c(-c1ccccc1)c(-c1ccccc1)n2Cc1ccco1`, the cytotoxicity was 37.5% (inactive).

Turning to `O=c1oc2cc(O)ccc2c2oc3cc(O)ccc3c12`, the cytotoxicity is 9.7% (inactive).

As to `O=C(O)C1C2C=CC3(CN(CC(O)COc4ccccc4)C(=O)C13)O2` (configuration not stated), the cytotoxicity is -8.7% (inactive).

Consider `Clc1ccc(-c2ccc(-c3nn4c(-c5ccco5)nnc4s3)o2)cc1`, for which the cytotoxicity is -11.9% (inactive).

Take `Oc1ccc(-c2nc3cnccn3c2Nc2ccc3c(c2)OCCO3)cc1`: the cytotoxicity is 3.8% (inactive).

`COc1ccc(C2C3=C(CC(C)(C)CC3=O)Nc3n[nH]c(C)c32)cc1` (configuration not stated): the cytotoxicity is -9.3% (inactive).

Turning to `COc1ccc(N2CCN(C(c3ccccc3OC)c3nnnn3Cc3ccco3)CC2)cc1` (configuration not stated), the cytotoxicity was -1.6% (inactive).

On to `CCOC(=O)c1sc(NC(=O)c2cccs2)cc1C`, for which the cytotoxicity is -16.1% (inactive).

For the molecule `Cc1ccc(C(=O)C2=C(O)C(=O)N(CCCN3CCOCC3)C23C(=O)N(C)c2ccccc23)o1` (configuration not stated), the cytotoxicity is -20.1% (inactive).

Regarding `O=S(=O)(Nc1ccc2c(c1)nc1n2CCN(Cc2ccccc2)C1)c1ccccc1`, the cytotoxicity was 2.6% (inactive).

As to `Cc1ccc(-c2nnc3n2N=C(c2ccccc2)CS3)cc1`, the cytotoxicity was -4.2% (inactive).

As for `CC(=O)Nc1ccc(NC(=O)Oc2ccccc2)cc1`, the cytotoxicity was -2% (inactive).

Regarding `CCOC(=O)c1cccc(S(=O)(=O)N(CCO)Cc2cc3cc(OC)c(OC)cc3[nH]c2=O)c1`, the cytotoxicity was -19.4% (inactive).

As to `COc1ccc(OC)c(-c2cc(C(=O)Nc3cc(C)n(Cc4ccc(Cl)cc4)n3)no2)c1`, the cytotoxicity is 62.5% (active).

On to `Cn1c(=O)c2c(SC3CCCC3)nc(CC(C)(C)C)nc2n(C)c1=O`, for which the cytotoxicity is -9% (inactive).

Turning to `O=C(CN1CCC(NC(=O)c2ccc(F)cc2)CC1)NCc1ccccc1F`, the cytotoxicity is -5.6% (inactive).

As for `O=C(NCCc1ccccc1)C1CCCN(S(=O)(=O)c2cccc3nsnc23)C1` (configuration not stated), the cytotoxicity is -0.3% (inactive).

Regarding `Cc1ccc(S(=O)(=O)NCc2ccncc2)cc1`, the cytotoxicity was 3.6% (inactive).

In the case of `CCC(=O)Nc1cc(C(=O)NCC2CCCN2CC)c(OC)cc1N(C)C` (configuration not stated), the cytotoxicity is -2.6% (inactive).

As to `Nc1nc(Cl)nc2c1ncn2[C@H]1C[C@H](O)[C@@H](CO)O1`, the cytotoxicity was 7.4% (inactive) and 95.9% (active).

Regarding `Cc1ccnc(NS(=O)(=O)c2ccc(NS(=O)(=O)Cc3ccccc3)cc2)n1`, the cytotoxicity is -21.7% (inactive).

As to `O=C1Nc2ccccc2C12OCC(COc1ccc(Cl)cc1)O2` (configuration not stated), the cytotoxicity was 30.3% (inactive).

As for `N#CC1=C2SCN(c3ccccc3)CN2C(=O)CC1c1cccs1` (configuration not stated), the cytotoxicity is -3.1% (inactive).

On to `COC(=O)c1ccc(Cl)c(NS(=O)(=O)c2ccc3c(c2)OCCO3)c1`, for which the cytotoxicity was 55.7% (active).

As to `O=C(Nc1cnn(Cc2ccccc2)c1)c1cc2nc(-c3ccco3)cc(C(F)(F)F)n2n1`, the cytotoxicity was 6% (inactive).

Regarding `Cn1nc(-c2ccc(Cl)cc2)c2cc(C(=O)NCCCN3CCCC3)sc21`, the cytotoxicity was 69.7% (active).

Turning to `Cc1ccc(N2CCN(c3ccc(C)cc3)C2c2ccncc2)cc1`, the cytotoxicity was -18.2% (inactive).

On to `COCCOC(=O)c1[nH]c2c(c1C)C(=O)CC(c1ccc(N(C)C)cc1)C2` (configuration not stated), for which the cytotoxicity is -10.9% (inactive).

For the molecule `CCCSC1=N/C(=C\C=C\c2ccco2)C(=O)S1`, the cytotoxicity is 61.6% (active).

Turning to `Fc1cccc(Cl)c1CSc1nnnn1-c1ccc2c(c1)OCO2`, the cytotoxicity is 53.7% (active).
